Compound activity (PubChem)
The list is not random: actives were taken first. Their share in the collection is about 1.1%.
PrPC TRFRET: inhibitors of human cell surface prion protein PrPC, primary screen, cell-based, TR-FRET; Major prion protein (Homo sapiens), P04156; TR-FRET read-out; inhibition, % at 13.8 µM; hit rate 0.43% among 370,000; AID 720596, 2013; in the data active = inhibition above about 24%
PrP UTR inh: inhibition of PrP 5' UTR reporter expression | cell-based PrP 5' UTR mRNA reporter, plate reader | inhibition, % (no concentration beside the values) | hit rate 0.35% among 340,000 | AID 488862, 2010; in the data active = inhibition above about 52%
BJeLR lethal: MLPCN primary cell-based screen for lethality selective to Ras in HRASV12 cells. hit rate 0.17% among 300,000. BJeLR (HRASV12) viability, CellTiter-Glo ATP luminescence, 48 h. inhibition, % (no concentration beside the values); in the data active = inhibition above about 50%
MazF activator: activators of E. coli MazEF toxin-antitoxin RNase, primary screen, biochemical, fluorescence, uHTS | FAM/BHQ RNA-DNA oligo cleavage fluorescence, 5 h | activation, % at 20 µM | AID 504720, 2011 | Endoribonuclease toxin MazF (Escherichia coli (strain K12)), P0AE70 | hit rate 0.32% among 350,000; in the data active = activation above about 50%
Target sequence (P0AE70 whole entry, looked up): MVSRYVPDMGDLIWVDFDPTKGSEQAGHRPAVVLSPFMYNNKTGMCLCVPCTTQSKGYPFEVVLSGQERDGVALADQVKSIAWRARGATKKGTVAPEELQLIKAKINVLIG
Each line names hits and unclear results; the compound was inactive in the other large screens.

c1ccn(-c2ccc(-c3ccn[nH]3)cc2)c1	MazF activator active
C[n+]1c(/C=C/c2ccc(O)cc2)ccc2ccccc21	none
O=[N+]([O-])c1ccc(Nc2ccccc2O)c2nonc12	MazF activator 232
COC(=O)c1cc(-c2ccc(C)c(C)c2)c(=O)n2c1CCC2	none (no result: PrP UTR inh, BJeLR lethal, MazF activator)
CCOc1ccccc1NC(=O)NNC(=O)CCn1nc(C)c([N+](=O)[O-])c1C	none (no result: PrP UTR inh, BJeLR lethal, MazF activator)
O=c1[nH]c(-c2ccccc2)cn1C1CCN(Cc2ccc(-c3nc4ccccc4nc3-c3ccccc3)cc2)CC1	none (no result: PrP UTR inh, BJeLR lethal, MazF activator)
COc1ccc(/C=C2/SC(=S)N(CCC(=O)O)C2=O)cc1	PrP UTR inh 62.8
O=C(CSc1nc2ccccc2c(=O)n1Cc1ccco1)Nc1cccc(O)c1	MazF activator 59
O=Cc1ccc(O)c2ncccc12	BJeLR lethal 64 (no result: PrPC TRFRET)
COc1ccc2c(C)cc(SCC(=O)Nc3cc(C(N)=O)cc(C(N)=O)c3)nc2c1	MazF activator 104
CSc1nc(-c2ccc(Cl)cc2)c(C#N)c(=O)n1C	none
N#CC1(C#N)CC(C=O)=C(N)C1(C#N)CC(=O)c1ccc(F)cc1 (stereo not drawn)	MazF activator 154
Cc1c(C(=O)NCc2cccnc2)sc2nc(-c3ccc(F)cc3)cn12	none
C=CCCC1CN(Cc2ccc(OC)cc2)S(=O)(=O)c2c(cccc2N(C)S(=O)(=O)c2ccc(C)cc2)O1 (stereo not drawn)	none (no result: PrP UTR inh, BJeLR lethal, MazF activator)
O=S(=O)(c1cccs1)N1CCCc2nc(-c3ccccc3)ccc21	none (no result: PrP UTR inh, BJeLR lethal, MazF activator)
O=C(c1cccs1)c1no[n+]([O-])c1C(=O)c1cccs1	BJeLR lethal 71 (no result: PrPC TRFRET)
COC(=O)c1ccccc1NC(=O)Cn1cnc2c(cnn2-c2ccc(C)c(C)c2)c1=O	none (no result: PrPC TRFRET, PrP UTR inh)
Cc1occc1C(=O)N/N=C/c1ccc(-c2ccccc2)cc1	BJeLR lethal 62
COC(=O)C1=C(C)N(C)C(=NCc2ccccc2C(F)(F)F)NC1c1ccc(C(F)(F)F)cc1 (stereo not drawn)	none (no result: PrP UTR inh, BJeLR lethal, MazF activator)
CCOC(=O)C(C(=O)OCC)c1cc(Br)c2noc3c2c1C(=O)c1ccccc1-3	MazF activator 178
CSc1nc(-c2ccc(N(C)C)cc2)c(C#N)c(=O)n1C	MazF activator 136.0
CCOc1ccccc1OCC(=O)Nc1cc(C)on1	none (no result: BJeLR lethal)
O=C(NCCc1ccc(C(F)(F)F)cc1)C1CCC(=O)N(CCc2cccc(F)c2)C1 (stereo not drawn)	MazF activator 64.1
CCN1/C(=C/c2ccc3cc(C)ccc3[n+]2CC)Sc2ccc3sccc3c21	BJeLR lethal 92.4 (no result: PrPC TRFRET)
CCN(CC)c1ccc(/C=C2/C(=O)c3ccc(C(=O)O)cc3C2=O)cc1	MazF activator 74 (no result: BJeLR lethal)
COC(=O)Cn1c(C(F)(F)F)nc2ccccc21	none
CCOC(=O)/C(=N\Nc1ccc(C(C)=O)cc1)c1csc(Nc2ccccc2)n1	MazF activator 56.5
Cc1ccc(Nc2nc(N)nc(CCl)n2)c(C)c1	BJeLR lethal 121
C#CCSc1nc(-c2ccccc2)cc(C(F)(F)F)c1C#N	none
COC(=O)c1cc2c(=O)c3ccccc3oc2nc1/C=C/N(C)C	MazF activator 85.2
CCC(=O)Nc1ccc(NC(=O)c2ccco2)cc1	none
CC(C)(C)C(=O)CSc1nnc(SCc2cccc3ccccc23)s1	none (no result: PrP UTR inh, BJeLR lethal, MazF activator)
C/C(=N\Nc1ncnc2sc(C)c(C)c12)c1ccccn1	BJeLR lethal 80
CNC(C)C(=O)NC(C(=O)N1CCCC1C(=O)Nc1cccc2ncccc12)C(C)C (stereo not drawn)	none (no result: PrP UTR inh, BJeLR lethal, MazF activator)
COCc1[nH]nc2c1C(c1ccc(Br)cc1)N(Cc1ccccc1)C2=O (stereo not drawn)	none (no result: PrP UTR inh, BJeLR lethal, MazF activator)
COc1ccc2c(c1)c1nc3ccccc3nc1n2Cc1ccc(OC)c(OC)c1	MazF activator 116
Cc1cc(/C=C\c2ccc3cc(N(C)C)ccc3[n+]2C)c(C)n1-c1ccccc1	PrP UTR inh 73.5 (no result: PrPC TRFRET, BJeLR lethal)
CCOC(=O)C1=C(C(=O)OCC)C2N(Cc3ccc(Br)cc3)c3ccccc3[C@@]23C[C@@H](C(=O)OC)N(S(=O)(=O)c2ccc(OC)cc2)C3=N1 (stereo partly drawn)	none (no result: PrP UTR inh, BJeLR lethal, MazF activator)
NC(N)=NCCCS(=O)(=O)Nc1ccc(Nc2c3ccccc3nc3cc([N+](=O)[O-])ccc23)cc1	MazF activator 51 (no result: BJeLR lethal)
O=C(NCc1ccco1)O[C@H]1CC[C@@]23CCCN2C(=O)CCC[C@H]3C1	none (no result: PrP UTR inh, BJeLR lethal, MazF activator)
CCCCCn1cc(CCC(=O)Nc2ccc(N(C)c3ccccn3)cc2)c2ccccc21	none (no result: PrP UTR inh, BJeLR lethal, MazF activator)
CC(C)(C)S(=O)(=O)N1C[C@H]2CC(=O)C(CCO)=C2[C@@H]1CCO	none (no result: PrP UTR inh, BJeLR lethal, MazF activator)
COc1ccccc1N=Cc1c(C)c(C#N)c2[nH]c3ccccc3n2c1=O	MazF activator 143
CC1CN(C(=O)c2cc3cc(Br)ccc3[nH]2)CC(C)O1 (stereo not drawn)	none
O=C(NCc1cccnc1)c1ccc(NC(=O)c2cccc([N+](=O)[O-])c2)cc1	BJeLR lethal 79.3
COc1ccc(C2CC(=O)C(c3ccc(C(C)=O)cc3)=CN2Cc2ccccc2)cc1 (stereo not drawn)	none (no result: PrP UTR inh, BJeLR lethal, MazF activator)
Clc1ccc(/C=C/c2nc3ccccc3[nH]2)c(Cl)c1	none
COC(=O)Cn1cc(C=C2C(=O)N(C)C(=O)N(C)C2=O)c2ccccc21	MazF activator 194.7 (no result: PrP UTR inh)
CCOC(=O)C1CSCCS(=O)(=O)N1Cc1ccc(C)cc1 (stereo not drawn)	none (no result: PrP UTR inh, BJeLR lethal, MazF activator)
COC(=O)C1=C(C)N=c2s/c(=C/c3ccoc3)c(=O)n2C1c1ccccc1 (stereo not drawn)	MazF activator 88 (no result: PrPC TRFRET)
CCOC(=O)/C(=N\Nc1ccccc1[N+](=O)[O-])c1csc(N)n1	none
CCn1c(=N)c(S(=O)(=O)c2ccccc2)cc2c(=O)n3ccccc3nc21	MazF activator 228
CC1CN(C(=O)c2cc3cc([N+](=O)[O-])ccc3s2)CC(C)O1 (stereo not drawn)	MazF activator 160.9
O=C(O)c1cc(O)c2c(c1)[C@@H]([C@H]1c3cc(C(=O)O)cc(O)c3C(=O)c3c(O[C@@H]4O[C@H](CO)[C@@H](O)[C@H](O)[C@H]4O)cccc31)c1cccc(OC3O[C@H](CO)[C@@H](O)[C@H](O)[C@H]3O)c1C2=O (stereo partly drawn)	PrPC TRFRET 61.5
Cc1ccc(C(=O)OCC(=O)Nc2c(C)n(C)n(-c3ccccc3)c2=O)cc1[N+](=O)[O-]	MazF activator 50.0
O=C(CSc1nnc(SCc2ccc(Cl)cc2)s1)N/N=C/c1c[nH]c2ccccc12	MazF activator 64.0
COC(=O)Cn1c2ccc(OC)cc2c2nc3ccccc3nc21	MazF activator 236
Cc1ccc(S(=O)(=O)c2cc3c(=O)n4cccc(C)c4nc3n(C3CCCCC3)c2=N)cc1	MazF activator 52 (no result: PrPC TRFRET)
CC[C@H](C)[C@H]1CNC(=O)C(=O)N1CC1CCN(CC(C)C)CC1	none (no result: PrP UTR inh, BJeLR lethal, MazF activator)
Cn1nnnc1SCC(=O)c1c(N)n(C2CC2)c(=O)[nH]c1=O	none (no result: BJeLR lethal)
N#C/C(=C\c1ccc([N+](=O)[O-])cc1)c1nc(C2CC2)cs1	MazF activator 338.3
CCOC(=O)N(C)C[C@@H]1OCc2cn(nn2)CCCC(=O)N([C@H](C)CO)C[C@H]1C	none (no result: PrP UTR inh, BJeLR lethal, MazF activator)
Cc1cc(C)n(-c2nc3ccccc3[nH]c2=O)n1	none
CN(Cc1ccc(F)cc1)C(=O)c1cccc2c1C(=O)N(Cc1cccnc1)C2	none (no result: PrP UTR inh, BJeLR lethal, MazF activator)
Cc1ccc(C)n1-c1ccc(-c2ccn[nH]2)cc1	MazF activator 91.1
O=S(=O)(CC(O)(c1ccccc1)c1ccccc1)CC(O)(c1ccccc1)c1ccccc1	MazF activator 69.3 (no result: BJeLR lethal)
Cc1ccc(-n2c(SCC(=O)c3ccc(-c4ccccc4)cc3)nnc2-c2ccc(C(C)(C)C)cc2)cc1	none (no result: PrP UTR inh, BJeLR lethal, MazF activator)
